Drawing on ChEMBL document CHEMBL3433997, “St. Jude Leishmania screening dataset” (2016), this text covers inhibition for 31 compounds.

What all share (assay type): functional
In experiment [1] the target is Solute carrier family 2, facilitated glucose transporter member 1 (Homo sapiens) (UniProt P11166). Nature of the experiment: ST_JUDE_LEISH: Cytotoxicity at 2uM final concentration against transgenic Leishmania Mexicana promastigotes LmGLUT1 that are glucose transport deficient and complemented with the human glucose transporter GLUT1. Activity is measured by DNA content using SYBR green in vitro.

The target in experiment [2] is Hexose transporter 1 (Plasmodium falciparum) (UniProt O97467). Nature of the experiment: ST_JUDE_LEISH: Cytotoxicity at 2uM final concentration against transgenic Leishmania Mexicana promastigotes LmPfHT that are glucose transport deficient and complemented with the Plasmodium falciparum hexose transporter. Activity is measured by DNA content using SYBR green in vitro.

Experiment [3] concerns the target Glucose transporter (Leishmania mexicana) (UniProt O61059). Nature of the experiment: ST_JUDE_LEISH: Cytotoxicity at 2uM final concentration against transgenic Leishmania Mexicana promastigotes LmGT2 that are glucose transport deficient and complemented with the L. Mexicana glucose transporter 2. Activity is measured by DNA content using SYBR green in vitro.

Sequence of Solute carrier family 2, facilitated glucose transporter member 1 (Homo sapiens) (P11166 whole entry): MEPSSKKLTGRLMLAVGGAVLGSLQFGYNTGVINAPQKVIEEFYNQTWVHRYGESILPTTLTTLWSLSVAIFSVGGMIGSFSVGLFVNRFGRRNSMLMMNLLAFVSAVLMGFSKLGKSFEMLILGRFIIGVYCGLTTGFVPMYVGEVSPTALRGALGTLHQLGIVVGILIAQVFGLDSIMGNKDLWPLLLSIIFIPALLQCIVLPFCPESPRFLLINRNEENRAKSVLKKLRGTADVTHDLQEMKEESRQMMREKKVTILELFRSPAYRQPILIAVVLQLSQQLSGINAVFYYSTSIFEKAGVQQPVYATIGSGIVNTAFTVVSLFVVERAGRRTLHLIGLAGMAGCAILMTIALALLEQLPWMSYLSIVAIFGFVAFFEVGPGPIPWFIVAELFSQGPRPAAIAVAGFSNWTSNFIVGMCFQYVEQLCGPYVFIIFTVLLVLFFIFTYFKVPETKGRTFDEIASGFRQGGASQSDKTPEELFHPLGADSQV

As for `N=C(NCCCc1ccccc1)c1cccc(C(=N)NCCCc2ccccc2)n1`, the results for the inhibition in experiment [1], in experiment [2] and in experiment [3] were -0.39%, -1.1% and -0.17%, respectively.
For the compound `CCC[C@@H]([C@@H](CC1CCCCC1)C(=O)N[C@@H](CCCCNS(C)(=O)=O)C(=O)Nc1nccs1)N(O)C=O`, the inhibition in experiment [1] was 1.61%; in experiment [2], 3.98%; in experiment [3], -0.28%.
The corresponding values for `Cn1cnc(CCNC(=O)c2ccc(-c3ccc(-c4nc5cc(F)ccc5[nH]4)cc3)cc2)c1` are 5.05%, 5.92% and 4.84%.
For `N#Cc1cccc(CN2CCCN(Cc3ccc(C(=O)Nc4ccc(Cl)cc4)cc3)CC2)c1` the same measures were 4.41%, 5.4% and -0.06%.
Consider `COc1cc2ncnc(Nc3ccc4nc(-c5ccccc5)[nH]c4c3)c2cc1OC`, for which the inhibition in experiment [1] stood at 4.22%; in experiment [2], 3.9%; in experiment [3] it was 2%.
The corresponding values for `c1cc2[nH]c(CCCCCc3nc4cc(C5=N[C@@H]6CCCC[C@@H]6N5)ccc4[nH]3)nc2cc1C1=N[C@@H]2CCCC[C@@H]2N1` are 3.32%, 2.96% and 1.81%.
Turning to `CCOC(=O)c1c(CCc2ccc(C(F)(F)F)cc2)nc2c(c1-c1ccc(C(=O)N[C@@H](C)c3ccncc3)cc1)C(=O)N1CCC[C@@H]21`, the inhibition in experiment [1] stood at 2.81%; in experiment [2] it was 1.31%; in experiment [3] it was 0.48%.
The corresponding values for `CCc1cc(OC)c(C(=O)NC2CCN(C[C@H](O)c3ccnc4ccc(OC)cc34)CC2)cc1Br` are 1.58%, -0.43% and -0.3%.
Take `Cc1cccc2nc(-c3ccc(-c4ccc(CNCc5cnn(-c6ccccc6)n5)cc4)cc3)[nH]c12`: the inhibition in experiment [1] amounted to 1.08%; in experiment [2], 1.39%; in experiment [3] it was 1.19%.
Turning to `O=S(=O)(NCCN1CCCC1)c1ccc(-c2cccc(CNCc3ccc(F)cc3)c2)s1`, the inhibition in experiment [1] is 6.73%; in experiment [2], 2.44%; in experiment [3], -1.98%.
The corresponding values for `CC(C)[C@H](NC(=O)c1ccc(O)c(-c2cccc(C(F)(F)F)c2)c1)C(=O)NC1CCCc2ccccc21` (stereo partly drawn) are 3.9%, 2.89% and 0.81%.
The corresponding values for `O=C(Nc1ccsc1)Nc1cccc(-c2cccc(-c3nc4ccccc4[nH]3)c2)c1` are 9.79%, 10.8% and 4.27%.
For `O=C(Nc1cccc([N+](=O)[O-])c1)Nc1cccc(C(F)(F)F)c1` the same measures were 1.48%, 1.8% and 2.9%.
In the case of `Clc1ccc2c(NCCNc3ccnc4cc(Cl)ccc34)ccnc2c1`, the results for the inhibition in experiment [1], in experiment [2] and in experiment [3] were -0.52%, -2.22% and -0.13%, respectively.
For `Cc1nc(-c2cccc(Nc3nccc(NCC(O)c4cccc(F)c4)n3)c2)cs1` (stereo not drawn) the same measures were -0.89%, -0.36% and -3.57%.
The corresponding values for `Cc1cc(NC2CCCC2)nc(Nc2ccccc2)n1` are 16.4%, 9.56% and 6.13%.
The corresponding values for `CCCCOc1ccc(-n2c(Nc3ccccc3)nc3cc(S(N)(=O)=O)ccc32)cc1` are 11.4%, 8.64% and 7.09%.
For `COc1cc(CNC[C@@H](O)[C@H](Cc2ccccc2)NC(=O)c2cc(C3CCCC3)cc(N3CCCS3(=O)=O)c2)cc(OC)c1`, the figures for the inhibition in experiment [1], in experiment [2] and in experiment [3] were 4.36%, 3.83% and 4.45%, respectively.
The corresponding values for `Cc1n[nH]c2ccc(-c3ccc4nccc(N5CCC(N)CC5)c4c3)cc12` are -2.13%, -0.1% and -3.17%.
For `CC(C)c1ccc(Cn2cc(-c3ccncc3)c3cc(OCc4ccccc4)ccc32)cc1` the same measures were 0.76%, 0.58% and 2.49%.
For `CC(O)C1CCCCN1C(=O)c1cccc(-c2cccc(-c3nc4cc(C(F)(F)F)ccc4[nH]3)c2)c1` (stereo not drawn) the same measures were -0.23%, 1.12% and -0.12%.
`OCCN1CCN(Cc2ccc(-c3ccc(-c4nc5cc(F)ccc5[nH]4)cc3)cc2)CC1`: the inhibition in experiment [1] was 8.49%; in experiment [2] it was 6.23%; in experiment [3] it was 3.78%.
The corresponding values for `Fc1cccc(C=NN=c2cc[nH]c3ccccc23)c1` are 9.03%, 6.41% and 6.88%.
The corresponding values for `COc1cc2nc(Nc3ccc(N4CCOCC4)cc3)nc(N)c2cc1OC` are 0.99%, 2.3% and -0.6%.
The corresponding values for `O=C1C(c2ccccc2)=C(Nc2ccc(Cl)cc2)c2ccccc21` are 1.6%, 1.45% and 2.61%.
With `O=S(=O)(c1ccc(OCc2ccc(Cl)cc2)cc1)c1cc2c(cc1O)CCN(C1CCC1)CC2`, the inhibition in experiment [1] came to 2.05%; in experiment [2], 1.15%; in experiment [3] it was 1.15%.
In the case of `COc1ccc(Cc2c(Cl)nc3nc(N)nc(N)c3c2C)c(OC)c1OC`, the inhibition in experiment [1] stood at 5.35%; in experiment [2], 12.4%; in experiment [3], 5.26%.
For `CC(C)(CNC(=O)[C@@H]1CCCN(Cc2ccc(Cl)cc2)C1)c1nc(-c2ccc(Cl)c(O)c2)c(-c2ccncc2)[nH]1` the same measures were -1.45%, 0.41% and 0.77%.
The corresponding values for `Cc1ccc2nc(-c3ccc(/C=C/C(=O)NC4CCN(Cc5ccccc5)CC4)cc3)[nH]c2c1C` are 8.42%, 8.63% and 9.58%.
Consider `O=C(COc1ccccc1)N(Cc1ccc(-c2ccc(CNC3Cc4ccccc4C3)cc2)cc1)C1CCNCC1`, for which the inhibition in experiment [1] stood at 2.8%; in experiment [2], 2.48%; in experiment [3] it was 2.61%.
For `CS(=O)(=O)c1ccc(CCNCc2ccc(-c3cccc(-c4nc5ccccc5[nH]4)c3)cc2)cc1` the same measures were 1.41%, 0.65% and -0.73%.
